Results filed as inconclusive are left out. More than one record can exist for a structure, and the calls need not agree. Active and inactive are the calls of the source. Calls follow the shape of the dose curve; as a rule, active = well fitted inhibition curve with a large enough effect; inconclusive = small, poorly fitted or top-dose-only effect; inactive = no such curve, though single readings can be large or run the other way.
What follows are molecules tested against Cytochrome P450 2D6 (Homo sapiens) (UniProt P10635) (assay: qHTS Assay for Inhibitors and Substrates of Cytochrome P450 2D6 (AID 891)). Conditions: recombinant CYP2D6, luciferin-ME EGE luminescence; series mostly up to 11.4 µM.
Chain of Cytochrome P450 2D6 (Homo sapiens) (P10635 whole entry, looked up): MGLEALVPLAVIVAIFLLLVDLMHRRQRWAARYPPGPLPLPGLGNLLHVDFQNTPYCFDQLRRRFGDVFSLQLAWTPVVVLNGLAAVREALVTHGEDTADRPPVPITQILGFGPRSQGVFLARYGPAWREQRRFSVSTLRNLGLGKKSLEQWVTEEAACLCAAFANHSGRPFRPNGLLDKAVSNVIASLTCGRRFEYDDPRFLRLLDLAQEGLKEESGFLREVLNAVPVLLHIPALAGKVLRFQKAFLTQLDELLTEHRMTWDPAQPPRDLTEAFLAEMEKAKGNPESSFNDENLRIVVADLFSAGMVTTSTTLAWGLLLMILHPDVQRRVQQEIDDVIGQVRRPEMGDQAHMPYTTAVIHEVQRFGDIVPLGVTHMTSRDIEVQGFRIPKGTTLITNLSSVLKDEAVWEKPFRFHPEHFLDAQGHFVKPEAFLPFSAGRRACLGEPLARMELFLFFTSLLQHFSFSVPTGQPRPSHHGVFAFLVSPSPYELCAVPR
Outline: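 Luminescent read-out of luciferin formed by 5 nM human CYP2D6 demethylating 30 uM Luciferin-ME EGE (Km level) over 60 min at room temperature after NADPH regeneration addition. Data normalized to full inhibition by 1.43 uM quinidine.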
Also: nearly all actives have a fitted effect of over 60% in size.
Potency is read from the fitted curve at half-maximal effect.

Potency, inactive:
CCC1OCCC=CC1C (stereo not drawn)
CC(=O)OCC1OC(c2ccc(C(C)=O)cc2)C=CC1OC(C)=O (stereo not drawn)
COC(=O)NC(CC(C)=O)c1ccco1 (stereo not drawn)
C=C(C)CC1(c2ccccc2)Oc2ccccc2-c2nc3cc(Cl)c(Cl)cc3nc21 (stereo not drawn)
COCC#Cc1ccc(C2NC(C(=O)O)CCC2C)cc1 (stereo not drawn)
CC(=O)OCC1OC(C#Cc2ccc(Cl)cc2)C=CC1OC(C)=O (stereo not drawn)
COC(=O)NC(c1cccc(C)c1)[C@]1(C(C)=O)CCCC1=O (stereo partly drawn)
O=C1C2Cc3c([nH]c4ccccc34)C(c3ccccc3)N2C(=O)C2Cc3c([nH]c4ccccc34)C(c3ccccc3)N12 (stereo not drawn)
O=C1C=C[C@@H](O)[C@@H]2[C@H]3C(=O)N(c4ccc(F)cc4F)C(=O)[C@@H]3CC[C@@H]12
CCCCCCC/C=C/C1=CC2(C)CC1(C)C(CCCCCCC)CC2=O (stereo not drawn)
COC(=O)NC(CC(C)=O)c1ccccc1 (stereo not drawn)
COC(=O)NC(CC(C)=O)c1cccc(F)c1 (stereo not drawn)
CC(=O)OCC1OC(C#CC2=CCCCC2)C=CC1OC(C)=O (stereo not drawn)
COC(=O)NC(CC(C)=O)c1cccs1 (stereo not drawn)
O=C1/C(=C/c2ccccc2)Oc2ccccc21
COC(=O)NC(CC(C)=O)c1cccc(C(F)(F)F)c1 (stereo not drawn)
CCOC(=O)OCC1OC(C#CC(C)(C)C)C=CC1OC(=O)OCC (stereo not drawn)
COC(=O)NC(c1ccco1)[C@@]1(C(=O)OC)CCCC1=O (stereo partly drawn)
CC1(C)OC(C(O)(c2cc(C(F)(F)F)cc(C(F)(F)F)c2)c2cc(C(F)(F)F)cc(C(F)(F)F)c2)C(C(O)(c2cc(C(F)(F)F)cc(C(F)(F)F)c2)c2cc(C(F)(F)F)cc(C(F)(F)F)c2)O1 (stereo not drawn)
CC(=O)OCC1OC(C#CC(C)(C)C)C=CC1OC(C)=O (stereo not drawn)
CCOC(=O)OCC1OC(c2ccc(C(C)=O)cc2)C=CC1OC(=O)OCC (stereo not drawn)

Potency, active:
O=C(O)C1Cc2c([nH]c3ccccc23)C(c2ccccc2)N1 (stereo not drawn) 3.98 µM

Each molecule was assayed against Cytochrome P450 2C19 (Homo sapiens) (UniProt P33261) (assay: qHTS Assay for Inhibitors and Substrates of Cytochrome P450 2C19 (AID 899)). Conditions: recombinant CYP2C19, luciferin-H EGE luminescence; series mostly up to 11.4 µM.
Chain of Cytochrome P450 2C19 (Homo sapiens) (P33261 whole entry, looked up): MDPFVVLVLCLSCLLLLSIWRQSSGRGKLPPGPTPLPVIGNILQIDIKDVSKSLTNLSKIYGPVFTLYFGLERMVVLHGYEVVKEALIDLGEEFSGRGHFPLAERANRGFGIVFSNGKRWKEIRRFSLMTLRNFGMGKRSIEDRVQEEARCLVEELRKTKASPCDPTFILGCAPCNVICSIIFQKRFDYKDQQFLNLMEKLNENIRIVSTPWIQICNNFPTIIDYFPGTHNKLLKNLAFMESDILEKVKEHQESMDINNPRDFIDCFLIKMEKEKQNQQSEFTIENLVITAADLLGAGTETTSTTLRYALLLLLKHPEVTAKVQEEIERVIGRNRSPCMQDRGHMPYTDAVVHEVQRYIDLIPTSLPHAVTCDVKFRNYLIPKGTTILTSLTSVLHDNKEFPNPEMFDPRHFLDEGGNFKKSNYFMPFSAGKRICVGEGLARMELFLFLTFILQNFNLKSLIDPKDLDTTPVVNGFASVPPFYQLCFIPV
Outline: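 Reactions contain 5nM enzyme, 10uM Luciferin-H EGE (KM) and 50mM KPO4; compound preincubates 10 min at 37C, NADPH regeneration starts turnover for 60 min. Luminescence after detection reagent gives activity.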

Potency, 1 µM (active) and inactive:
CC(=O)OCC1OC(C#Cc2ccc(Cl)cc2)C=CC1OC(C)=O (stereo not drawn)

Potency, inactive:
Cc1cc(C)cc(C#CC2C=CC(Oc3ccc(C4CCCC4)cc3)C(CO)O2)c1 (stereo not drawn)
CC12C=C(/C=C/CCc3ccco3)C(C)(C1)C(CCc1ccco1)CC2=O (stereo not drawn)
COC(=O)NC(CC(C)=O)c1cccc(C)c1 (stereo not drawn)
CCOC(=O)OCC1OC(c2ccccc2)C=CC1Oc1ccc2oc(=O)cc(C)c2c1 (stereo not drawn)
CC1CCC(C(=O)O)NC1c1cccc(N2CCOCC2)c1 (stereo not drawn)
CCN1C(C)=C(C(=O)OC)C(c2ccccc2)N2C(=O)[C@@]3(C(=O)OC)O[C@@]12C1C(=O)N(c2ccccc2)C(=O)C13 (stereo partly drawn)
C#CC(C)OC(=O)c1nnc2c3ccccc3n(COC)c2n1 (stereo not drawn)
Cc1cc(=O)oc2cc(OC3C=CC(C#CC(C)(C)C)OC3CO)ccc12 (stereo not drawn)
CCN1C(C)=C(C(=O)OC)C(c2ccccc2)N2C(=O)[C@](O)(C(=O)OC)CC(C(C)=O)=C12 (stereo partly drawn)
COC(C(C)/C=C/CC(=O)OCCCc1ccccc1)C1CCCCC1 (stereo not drawn)
CCC1OCCC=CC1C (stereo not drawn)
CC(=O)OCC1OC(c2ccc(C(C)=O)cc2)C=CC1OC(C)=O (stereo not drawn)
O=C(O)C1Cc2c([nH]c3ccccc23)C(c2ccccc2)N1 (stereo not drawn)
COC(=O)NC(CC(C)=O)c1ccco1 (stereo not drawn)
C=C(C)CC1(c2ccccc2)Oc2ccccc2-c2nc3cc(Cl)c(Cl)cc3nc21 (stereo not drawn)
COCC#Cc1ccc(C2NC(C(=O)O)CCC2C)cc1 (stereo not drawn)
COC(=O)NC(c1cccc(C)c1)[C@]1(C(C)=O)CCCC1=O (stereo partly drawn)
O=C1C2Cc3c([nH]c4ccccc34)C(c3ccccc3)N2C(=O)C2Cc3c([nH]c4ccccc34)C(c3ccccc3)N12 (stereo not drawn)
C=C(C)C(O)C(CC/C=C(\C)C(=O)OCC)OC (stereo not drawn)
O=C1C=C[C@@H](O)[C@@H]2[C@H]3C(=O)N(c4ccc(F)cc4F)C(=O)[C@@H]3CC[C@@H]12
CCCCCCC/C=C/C1=CC2(C)CC1(C)C(CCCCCCC)CC2=O (stereo not drawn)
COC(=O)NC(CC(C)=O)c1ccccc1 (stereo not drawn)
COC(=O)NC(CC(C)=O)c1cccc(F)c1 (stereo not drawn)
CC(=O)OCC1OC(C#CC2=CCCCC2)C=CC1OC(C)=O (stereo not drawn)
COC(=O)NC(CC(C)=O)c1cccs1 (stereo not drawn)

— PubChem BioAssay (NCATS)
